Measurements: PubChem BioAssay (NCATS)
Inconclusive results are not listed. A call without a number means that no potency is given here. Activity calls are given as the source filed them. Calls follow the shape of the dose curve; as a rule, active = well fitted curve in the direction sought with a large enough effect; inconclusive = small, poorly fitted or top-dose-only effect, or another doubt; inactive = no such curve, though single readings can be large; an effect the other way counts as inactive or inconclusive. Positions of bridges follow the written chain, without caps; N, C: chain ends. Non-standard residues stand in square brackets, D forms with d. Residues, ends and D or L forms follow the SMILES beside them. ξ: configuration not given here. *: point of attachment. ξDab(CH2SO3H) = NC(CCNCS(=O)(=O)O)C(=O)O; Octanoyl(6-Me) = CCC(C)CCCCC(=O)*; Dab = NCC[CH](N)C(=O)O

experiment: Vero cells viability qHTS for Zika virus inhibitors (AID 1347167); conditions: cytotoxicity counter-screen (Zika); series mostly up to 45.9 µM
In short: (§1)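 qHTS titration; 24-48 h compound exposure, 37 degrees C/5% CO2; DMEM, 4% FBS; CellTiter Glo ATP luminescence.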

| SMILES | Potency |
| --- | --- |
| CCN(CC)c1ccc(/C=N/NC(=O)c2ccc(O)cc2)cc1 | inactive |
| CCOC(=O)O[C@H](C)OC(=O)C1N2C(=O)[C@H](NC(=O)[C@H](N)c3ccccc3)C2SC1(C)C (some centres not stated) | inactive |
| CC[C@@H]1O[C@]2(C=C[C@@H]1C)C[C@H]1C[C@H](CC=C(C)[C@@H](O[C@@H]3C[C@H](OC)[C@H](O[C@@H]4C[C@H](OC)[C@H](O)[C@H](C)O4)[C@H](C)O3)[C@@H](C)C=CC=C3CO[C@@H]4[C@@H](O)C(C)=C[C@@H](C(=O)O1)[C@]34O)O2 | inactive |
| Cc1c2ccccc2c(CSC(=N)N)c2ccccc12 | inactive |
| CC1OC(OC2C(O)CC(OC3C(O)CC(OC4CCC5(C)C(CCC6C5CC(O)C5(C)C(C7=CC(=O)OC7)CCC65O)C4)OC3C)OC2C)CC(O)C1O (configuration not stated) | inactive |
| CCCCOc1ccc(C2C(=O)N(C3CCCCC3)CC(=O)N2C2CCCCC2)cc1 (configuration not stated) | inactive |
| CC(C)C[C@@H](NC(=O)[C@H](Cc1ccccc1)NC(=O)c1cnccn1)B(O)O | inactive |

experiment: HepG2 cells viability qHTS for Zika virus inhibitors (AID 1347168); conditions: Zika counter-screen; series mostly up to 45.9 µM; also: potency is read from the fitted curve at half-maximal effect
In short: as §1

| SMILES | Potency |
| --- | --- |
| CCN(CC)c1ccc(/C=N/NC(=O)c2ccc(O)cc2)cc1 | inactive |
| CCOC(=O)O[C@H](C)OC(=O)C1N2C(=O)[C@H](NC(=O)[C@H](N)c3ccccc3)C2SC1(C)C (some centres not stated) | inactive |
| CC[C@@H]1O[C@]2(C=C[C@@H]1C)C[C@H]1C[C@H](CC=C(C)[C@@H](O[C@@H]3C[C@H](OC)[C@H](O[C@@H]4C[C@H](OC)[C@H](O)[C@H](C)O4)[C@H](C)O3)[C@@H](C)C=CC=C3CO[C@@H]4[C@@H](O)C(C)=C[C@@H](C(=O)O1)[C@]34O)O2 | inactive |
| CC1OC(OC2C(O)CC(OC3C(O)CC(OC4CCC5(C)C(CCC6C5CC(O)C5(C)C(C7=CC(=O)OC7)CCC65O)C4)OC3C)OC2C)CC(O)C1O (configuration not stated) | inactive |
| CCCCOc1ccc(C2C(=O)N(C3CCCCC3)CC(=O)N2C2CCCCC2)cc1 (configuration not stated) | inactive |
| CC(C)C[C@@H](NC(=O)[C@H](Cc1ccccc1)NC(=O)c1cnccn1)B(O)O | 42.6 nM (active) |

experiment: Tertiary RLuc qRT-PCR qHTS assay for Zika virus inhibitors (AID 1347169); conditions: infected Vero cells, reporter luminescence, 48-72 h; series mostly up to 1.74 µM; also: nearly all actives have a fitted effect of over 55% in size; also: potency is read from the fitted curve at half-maximal effect
In short: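 Orthogonal cell-based readout: luminescence measured 1-1.5 hrs after adding live-cell Renilla substrate to Vero cells that had been infected with ZIKV-RLuc (MOI 1-2) post-compound, incubated 48-72 hrs at 37 degrees C.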

| SMILES | Potency |
| --- | --- |
| O=C1C=CC(=O)c2c(O)c(Cl)c(Cl)c(O)c21 | inactive |
| CCN(CC)c1ccc(/C=N/NC(=O)c2ccc(O)cc2)cc1 | inactive |
| O=C(O)COc1ccc(-c2nccc3c2C(=O)N(Cc2cccc(C(F)(F)F)c2)CC(COc2cccc(F)c2)O3)cc1 (configuration not stated) | inactive |
| O=C(O)COc1ccc(-c2nccc3c2C(=O)N(Cc2cccc(C(F)(F)F)c2)CC(COc2ccc4cnccc4c2)O3)cc1 (configuration not stated) | inactive |
| CC[C@@H]1O[C@]2(C=C[C@@H]1C)C[C@H]1C[C@H](CC=C(C)[C@@H](O[C@@H]3C[C@H](OC)[C@H](O[C@@H]4C[C@H](OC)[C@H](O)[C@H](C)O4)[C@H](C)O3)[C@@H](C)C=CC=C3CO[C@@H]4[C@@H](O)C(C)=C[C@@H](C(=O)O1)[C@]34O)O2 | 9970 nM (active) |
| COc1ccccc1C(=O)Nc1ccc(C(=O)OCc2cc(=O)n3c4c(sc3n2)CCCC4)cc1 | inactive |
| Cc1cc(S(=O)(=O)Nc2ccc(C(=O)O)cc2)c(C)c(S(=O)(=O)c2ccc(Cl)cc2)c1 | inactive |
| N#Cc1ccc(OCC2CN(Cc3c[nH]c4ccccc34)C(=O)c3c(ccnc3-c3ccc(OCC(=O)O)cc3)O2)cc1 (configuration not stated) | inactive |
| CCOC(=O)c1ccc(NC(=O)CSc2nc(-c3cccs3)cc(C(F)(F)F)c2C#N)cc1 | inactive |
| O=C(O)COc1ccc(-c2nccc3c2C(=O)N(Cc2ccccc2)CC(COc2ccc4cccnc4c2)O3)cc1 (configuration not stated) | inactive |
| O=C(COc1ccccc1)Nc1ccc(C(=O)OCc2cc(=O)n3nc(C4CC4)sc3n2)cc1 | inactive |
| Cc1ccc(OCC(=O)Nc2ccc(C(=O)OCc3cc(=O)n4nc(C5CC5)sc4n3)cc2)cc1 | inactive |
| CC1OC(OC2C(O)CC(OC3C(O)CC(OC4CCC5(C)C(CCC6C5CC(O)C5(C)C(C7=CC(=O)OC7)CCC65O)C4)OC3C)OC2C)CC(O)C1O (configuration not stated) | 214 nM (active) |
| CCCCOc1ccc(C2C(=O)N(C3CCCCC3)CC(=O)N2C2CCCCC2)cc1 (configuration not stated) | inactive |
| Clc1nc2n[nH]nc2nc1Cl | inactive |
| CCCCc1nn2c(=O)cc(COC(=O)c3ccc(NC(=O)CCc4ccccc4)cc3)nc2s1 | inactive |
| O=c1oc2ccc3ccccc3c2cc1-c1nnc(Nc2cc(C(F)(F)F)ccc2Cl)s1 | inactive |
| Cc1cccc(OCC(=O)Nc2ccc(C(=O)OCc3cc(=O)n4nc(C5CC5)sc4n3)cc2)c1 | inactive |
| CCC(C)CCCCC(=O)NC(CCNCS(=O)(=O)O)C(=O)NC(C(=O)NC(CCNCS(=O)(=O)O)C(=O)NC1CCNC(=O)C(C(C)O)NC(=O)C(CCNCS(=O)(=O)O)NC(=O)C(CCNCS(=O)(=O)O)NC(=O)C(CC(C)C)NC(=O)C(CC(C)C)NC(=O)C(CCNCS(=O)(=O)O)NC1=O)C(C)O (configuration not stated) ({Octanoyl(6-Me)}-[ξDab(CH2SO3H)]T[ξDab(CH2SO3H)][Dab][ξDab(CH2SO3H)]LL[ξDab(CH2SO3H)][ξDab(CH2SO3H)]T; lactam 4-C; configuration not given here) | inactive |
